# Laboratory results published in PubChem BioAssay (Tox21).
# Results filed as inconclusive are left out. Entries that show only a call come without a potency. Activity calls are given as the source filed them. Unless noted, calls come from the whole dose curve; as a rule, active = well fitted curve in the direction sought with a large enough effect in the repeat runs; inconclusive = weak or mixed curves; inactive = no such curve, though single readings can be large; an effect the other way counts as inactive or inconclusive.
# Legend:
# [1] = qHTS assay to identify aromatase inhibitors - cell viability counter screen (AID 743084);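 note: cells stimulated with testosterone during compound exposure; nearly all actives have a fitted effect of over 55% in size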
# [2] = biological target: Aryl hydrocarbon receptor (Homo sapiens) (UniProt P35869); test: qHTS assay to identify small molecule that activate the aryl hydrocarbon receptor (AhR) signaling pathway (AID 743085); note: nearly all actives have a fitted effect of over 15% in size; note: potency is the fitted concentration of half-maximal effect;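 for activation: HG2L7.5c1 human HepG2 liver cells with stably integrated DRE-driven firefly reporter; series mostly up to about 70 µM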
# Aryl hydrocarbon receptor (Homo sapiens), sequence (P35869 whole entry, looked up): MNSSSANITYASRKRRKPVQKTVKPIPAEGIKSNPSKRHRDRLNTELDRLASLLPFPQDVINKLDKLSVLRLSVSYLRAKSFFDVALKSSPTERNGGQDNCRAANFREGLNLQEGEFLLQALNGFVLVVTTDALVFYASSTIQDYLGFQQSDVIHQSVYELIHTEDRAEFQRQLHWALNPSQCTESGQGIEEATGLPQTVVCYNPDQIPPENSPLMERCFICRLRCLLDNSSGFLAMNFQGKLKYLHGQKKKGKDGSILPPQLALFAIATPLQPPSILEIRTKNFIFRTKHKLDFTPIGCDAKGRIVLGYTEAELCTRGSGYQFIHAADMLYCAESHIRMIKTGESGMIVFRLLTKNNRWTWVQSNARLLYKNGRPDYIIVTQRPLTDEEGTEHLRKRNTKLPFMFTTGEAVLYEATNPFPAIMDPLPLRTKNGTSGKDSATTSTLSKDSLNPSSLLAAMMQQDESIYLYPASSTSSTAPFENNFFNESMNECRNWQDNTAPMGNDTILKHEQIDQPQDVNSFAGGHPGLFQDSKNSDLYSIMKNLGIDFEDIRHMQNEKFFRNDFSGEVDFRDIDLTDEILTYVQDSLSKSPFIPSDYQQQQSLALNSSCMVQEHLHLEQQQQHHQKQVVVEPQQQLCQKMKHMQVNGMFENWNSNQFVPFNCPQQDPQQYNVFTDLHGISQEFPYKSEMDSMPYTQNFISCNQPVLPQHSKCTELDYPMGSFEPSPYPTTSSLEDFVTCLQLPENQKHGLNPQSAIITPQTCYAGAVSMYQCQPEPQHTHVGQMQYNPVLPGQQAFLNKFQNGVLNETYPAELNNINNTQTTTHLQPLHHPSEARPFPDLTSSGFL
# Method in brief: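 Measured in HG2L7.5c1 cells: CellTiter-Fluor signal (30 min incubation, 37C) for viability, then luciferase luminescence (30 min, room temperature). Compound contact time was 24 h at 37C, following a 5 h pre-incubation.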
# [3] = qHTS assay to identify small molecule that activate the aryl hydrocarbon receptor (AhR) signaling pathway - cell viability counter screen (AID 743086);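 note: HepG2 liver cells carrying the AhR DRE luciferase reporter; series mostly up to about 70 µM; nearly all actives have a fitted effect of over 45% in size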
# Method in brief: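 HepG2-AhR-luc (HG2L7.5c1) cells, 4000/well, treated 24 h at 37 C with compound; viability measured as CellTiter-Fluor fluorescence after 30 min in the same wells as the luciferase read.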
# [4] = biological target: Peroxisome proliferator-activated receptor gamma (Homo sapiens) (UniProt P37231); test: qHTS assay to identify small molecule agonists of the peroxisome proliferator-activated receptor gamma (PPARg) signaling pathway (AID 743094; active = well fitted activation curve with a large enough effect in the signal ratio in the repeat runs, not every such curve was filed as active; the % refers to the signal ratio)
# Peroxisome proliferator-activated receptor gamma (Homo sapiens), sequence (P37231 whole entry, looked up): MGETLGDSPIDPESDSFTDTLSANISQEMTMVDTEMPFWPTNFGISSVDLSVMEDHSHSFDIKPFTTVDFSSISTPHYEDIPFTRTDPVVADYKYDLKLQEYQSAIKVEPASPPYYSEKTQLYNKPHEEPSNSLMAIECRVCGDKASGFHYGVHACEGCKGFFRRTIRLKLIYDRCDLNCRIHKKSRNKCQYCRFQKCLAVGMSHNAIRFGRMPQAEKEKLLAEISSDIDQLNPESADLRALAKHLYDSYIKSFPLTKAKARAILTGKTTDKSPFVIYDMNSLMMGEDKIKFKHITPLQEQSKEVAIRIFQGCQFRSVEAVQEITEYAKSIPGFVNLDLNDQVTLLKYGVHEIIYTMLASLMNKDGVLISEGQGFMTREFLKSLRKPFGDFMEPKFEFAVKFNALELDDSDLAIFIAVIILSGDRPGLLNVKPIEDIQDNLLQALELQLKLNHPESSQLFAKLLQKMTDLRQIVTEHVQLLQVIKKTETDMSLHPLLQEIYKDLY
# Method in brief: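 Fluorescence-based beta-lactamase readout in HEK293H PPARg UAS-bla cells after 17 h compound exposure (37C) and 1 h B/G FRET substrate incubation at room temperature.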
# [5] = biological target: Peroxisome proliferator-activated receptor gamma (Homo sapiens) (UniProt P37231); test: qHTS assay to identify small molecule antagonists of the peroxisome proliferator-activated receptor gamma (PPARg) signaling pathway (AID 743191; calls by dose curve; note: series mostly up to about 63 µM; nearly all actives have a fitted effect of over 30% in size)
# Method in brief: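 GeneBLAzer PPARg UAS-bla HEK293H cells, 5 h post-plating, exposed to compounds 17 h at 37C. LiveBLAzer B/G FRET substrate added for 1 h at room temperature; beta-lactamase reporter read by fluorescence intensity.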
# [6] = qHTS assay to identify small molecule antagonists of the peroxisome proliferator-activated receptor gamma (PPARg) signaling pathway - cell viability counter screen (AID 743194); conditions: Potency: co-treated with 50 nM rosiglitazone; note: nearly all actives have a fitted effect of over 55% in size
# Method in brief: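 Cytotoxicity counter screen in PPARg-bla HEK293H cells, same wells as reporter assay. Compounds plus 50 nM rosiglitazone (final) for 17 h at 37 C, then viability read by CellTiter-Glo luminescence.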
# [7] = qHTS assay for small molecule agonists of the antioxidant response element (ARE) signaling pathway (AID 743202; active = well fitted activation curve with a large enough effect in the signal ratio in the repeat runs, not every such curve was filed as active; the % refers to the signal ratio)
# Method in brief: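 HepG2 ARE-bla cells; 16 h treatment at 37 C; FRET-based beta-lactamase fluorescence read after 2 h substrate incubation at room temperature.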
# [8] = qHTS assay for small molecule agonists of the antioxidant response element (ARE) signaling pathway - cell viability counter screen (AID 743203; calls by dose curve; note: nearly all actives have a fitted effect of over 55% in size)
# Method in brief: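 Parallel cytotoxicity read-out for the ARE-bla screen: HepG2 reporter cells, 16 hrs with compounds, then CellTiter-Glo luminescence.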
# [9] = qHTS assay for small molecule activators of the heat shock response signaling pathway - cell viability counter screen (AID 743209); note: nearly all actives have a fitted effect of over 50% in size
# Method in brief: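 To flag cytotoxic compounds, HSE-bla HeLa cells plated at 1500 cells/well were dosed for 5 h at 37 C, followed by the reporter FRET read and then CellTiter-Glo, with luminescence recorded 30 min after reagent addition.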
# [10] = qHTS assay for small molecule activators of the heat shock response signaling pathway (AID 743210; active = well fitted activation curve with a large enough effect in the signal ratio in the repeat runs, with a control signal flat, not every such curve was filed as active; the % refers to the signal ratio;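 note: HeLa cells with beta-lactamase reporter driven by heat shock elements; series mostly up to about 63 µM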)
# Method in brief: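 Following overnight attachment, HSE-bla HeLa cells received test compounds for 5 h at 37 C; beta-lactamase activity was then detected via FRET substrate fluorescence.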
# [11] = qHTS assay to identify small molecule agonists of the peroxisome proliferator-activated receptor delta (PPARd) signaling pathway - cell viability counter screen (AID 743211); note: nearly all actives have a fitted effect of over 55% in size
# Method in brief: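 Following 5 h plating at 37 C and 5% CO2, PPARd UAS-bla HEK293H cells took up test compounds for 17 h. Viability was quantified by luminescence 30 min after CellTiter-Glo addition at room temperature.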
# [12] = biological target: Peroxisome proliferator-activated receptor delta (Homo sapiens) (UniProt Q03181); test: qHTS assay to identify small molecule agonists of the peroxisome proliferator-activated receptor delta (PPARd) signaling pathway (AID 743212; calls by dose curve)
# Peroxisome proliferator-activated receptor delta (Homo sapiens), sequence (Q03181 whole entry, looked up): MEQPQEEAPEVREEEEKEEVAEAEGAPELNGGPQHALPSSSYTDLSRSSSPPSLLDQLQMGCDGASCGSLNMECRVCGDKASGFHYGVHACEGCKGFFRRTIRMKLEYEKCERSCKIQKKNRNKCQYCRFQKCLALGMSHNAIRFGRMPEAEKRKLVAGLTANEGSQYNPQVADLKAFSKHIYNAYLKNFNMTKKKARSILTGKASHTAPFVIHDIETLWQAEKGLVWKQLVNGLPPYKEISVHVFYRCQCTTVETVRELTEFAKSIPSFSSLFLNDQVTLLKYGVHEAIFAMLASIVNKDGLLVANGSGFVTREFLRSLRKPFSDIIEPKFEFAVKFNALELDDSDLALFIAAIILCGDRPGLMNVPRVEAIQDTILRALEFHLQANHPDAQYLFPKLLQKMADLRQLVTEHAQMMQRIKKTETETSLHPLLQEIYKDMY
# Method in brief: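 Tox21 library screened in GeneBLAzer PPARd UAS-bla HEK293H cells. After compound treatment at 37 C, a FRET-based beta-lactamase substrate was applied for 2 h and fluorescence recorded.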
# [13] = qHTS assay to identify small molecule antagonists of the peroxisome proliferator-activated receptor delta (PPARd) signaling pathway - cell viability counter screen (AID 743213); note: nearly all actives have a fitted effect of over 50% in size
# Method in brief: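 CellTiter-Glo was added to PPARd-bla HEK293H wells following 17 h compound treatment in the presence of 300 nM L165041. Luminescence was recorded after 30 min at room temperature.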
# [14] = biological target: Peroxisome proliferator-activated receptor delta (Homo sapiens) (UniProt Q03181); test: qHTS assay to identify small molecule antagonists of the peroxisome proliferator-activated receptor delta (PPARd) signaling pathway (AID 743215; active = well fitted inhibition curve with a large enough effect in the signal ratio in the repeat runs, not every such curve was filed as active; the % refers to the signal ratio;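 note: cells stimulated with agonist L165041 at 300 nM final during compound exposure; series mostly up to about 62 µM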)
# Method in brief: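 Screen format: qHTS, antagonist mode. HEK293H PPARd-bla cells received compound and 300 nM L165041 (final), 17 h, 37 C. Beta-lactamase detected via FRET substrate fluorescence, 2 h, room temperature.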
# [15] = biological target: Bile acid receptor (Homo sapiens) (UniProt Q96RI1); test: qHTS assay to identify small molecule antagonists of the farnesoid-X-receptor (FXR) signaling pathway (AID 743217; active = well fitted inhibition curve with a large enough effect in the signal ratio in the repeat runs, not every such curve was filed as active; the % refers to the signal ratio)
# Bile acid receptor (Homo sapiens), sequence (Q96RI1 whole entry, looked up): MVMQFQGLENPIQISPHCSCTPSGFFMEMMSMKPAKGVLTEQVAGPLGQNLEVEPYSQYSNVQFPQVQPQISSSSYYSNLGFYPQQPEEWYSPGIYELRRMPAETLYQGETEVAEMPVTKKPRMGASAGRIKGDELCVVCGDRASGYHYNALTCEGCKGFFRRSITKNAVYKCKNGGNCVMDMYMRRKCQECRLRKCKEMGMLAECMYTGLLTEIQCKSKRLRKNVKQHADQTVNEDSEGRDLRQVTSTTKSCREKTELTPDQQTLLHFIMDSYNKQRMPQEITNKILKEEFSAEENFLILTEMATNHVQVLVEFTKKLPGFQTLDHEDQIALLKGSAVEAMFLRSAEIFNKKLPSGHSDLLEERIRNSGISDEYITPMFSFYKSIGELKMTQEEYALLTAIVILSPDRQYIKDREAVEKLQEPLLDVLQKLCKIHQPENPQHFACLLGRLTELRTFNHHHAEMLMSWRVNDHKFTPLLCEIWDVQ
# Method in brief: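 Quantitative HTS, beta-lactamase reporter format: FXR-UAS-bla HEK 293T cells co-treated 16 h at 37 °C with compounds and 50 uM final chenodeoxycholic acid, then read by B/G FRET fluorescence.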
# [16] = qHTS assay to identify small molecule agonists of the farnesoid-X-receptor (FXR) signaling pathway - cell viability counter screen (AID 743218); note: nearly all actives have a fitted effect of over 45% in size
# Method in brief: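 Same-well cytotoxicity check on FXR-UAS-bla HEK 293T cells: 5 h attachment, 16 h compound at 37 C, CellTiter-Glo luminescence read at room temperature after 30 min.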
# [17] = biological target: Bile acid receptor (Homo sapiens) (UniProt Q96RI1); test: qHTS assay to identify small molecule agonists of the farnesoid-X-receptor (FXR) signaling pathway (AID 743220; active = well fitted activation curve with a large enough effect in the signal ratio in the repeat runs, not every such curve was filed as active; the % refers to the signal ratio)
# Method in brief: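 FXR-UAS-bla HEK 293T cells carrying a UAS-driven beta-lactamase reporter were plated for 5 h at 37C/5% CO2, then exposed to DMSO-dissolved Tox21 10K compounds for 16 h at 37C. A LiveBLAzer B/G FRET substrate was loaded for 2 h at room temperature before fluorescence reading.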
# [18] = qHTS assay to identify small molecule antagonists of the farnesoid-X-receptor (FXR) signaling pathway - cell viability counter screen (AID 743221; active = well fitted cell-killing curve with a large enough effect in the repeat runs, not every such curve was filed as active; note: nearly all actives have a fitted effect of over 50% in size)
# Method in brief: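 Compound effects on cell number were measured as CellTiter-Glo luminescence in HEK 293T cells expressing FXR-UAS-bla, after 16 h at 37 C with 50 uM CDCA (final).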
# [19] = biological target: Vitamin D3 receptor (Homo sapiens) (UniProt P11473); test: qHTS assay to identify small molecule agonists of the vitamin D receptor (VDR) signaling pathway (AID 743222; calls by dose curve)
# Vitamin D3 receptor (Homo sapiens), sequence (P11473 whole entry, looked up): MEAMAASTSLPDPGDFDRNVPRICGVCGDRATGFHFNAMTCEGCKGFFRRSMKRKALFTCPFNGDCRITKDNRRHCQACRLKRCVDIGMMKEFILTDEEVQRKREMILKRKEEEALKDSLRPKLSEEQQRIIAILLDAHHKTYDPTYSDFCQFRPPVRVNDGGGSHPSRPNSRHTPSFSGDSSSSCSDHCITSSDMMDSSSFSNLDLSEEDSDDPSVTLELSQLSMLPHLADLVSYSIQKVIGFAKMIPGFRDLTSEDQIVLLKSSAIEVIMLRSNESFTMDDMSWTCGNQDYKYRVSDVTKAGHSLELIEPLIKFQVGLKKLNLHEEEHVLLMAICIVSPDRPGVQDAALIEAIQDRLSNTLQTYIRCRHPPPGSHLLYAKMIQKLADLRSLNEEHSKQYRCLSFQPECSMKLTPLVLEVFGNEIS
# Method in brief: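 Using LiveBLAzer B/G FRET detection, agonism was scored in VDR-bla cells exposed overnight (16 h, 37C) to DMSO-dissolved compounds; substrate incubation was 2 h at room temperature.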
# [20] = biological target: Vitamin D3 receptor (Homo sapiens) (UniProt P11473); test: qHTS assay to identify small molecule antagonists of the vitamin D receptor (VDR) signaling pathway (AID 743223; active = well fitted inhibition curve with a large enough effect in the signal ratio in the repeat runs, not every such curve was filed as active; the % refers to the signal ratio)
# Method in brief: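 Beta-lactamase activity in VDR-bla cells is measured by FRET substrate fluorescence (2 h, room temperature) after cells spend 16 h at 37C with test compound and 3 nM final 1alpha,25-dihydroxyvitamin D3.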
Compound,Potency [1],Potency [2],outcome [3],outcome [4],Potency [5],Potency [6],Potency [7],Potency [8],Potency [9],outcome [10],Potency [11],outcome [12],outcome [13],outcome [14],Potency [15],Potency [16],outcome [17],outcome [18],outcome [19],outcome [20]
CSc1ccc(C(=O)C(C)(C)N2CCOCC2)cc1,inactive,inactive,inactive,inactive,inactive,inactive,inactive,inactive,inactive,inactive,inactive,inactive,inactive,inactive,inactive,inactive,inactive,inactive,inactive,inactive
N#CC(O)c1ccccc1 (stereo not given),inactive,inactive,inactive,inactive,inactive,inactive,inactive,inactive,inactive,inactive,inactive,inactive,inactive,inactive,inactive,inactive,inactive,inactive,inactive,
[O]=[Cd],inactive,inactive,inactive,inactive,inactive,inactive,inactive,inactive,inactive,inactive,inactive,inactive,,inactive,,inactive,,inactive,inactive,
CCN(CC)C(C)C(=O)c1ccccc1 (stereo not given),inactive,inactive,inactive,inactive,inactive,inactive,inactive,inactive,inactive,inactive,inactive,inactive,,inactive,,inactive,,inactive,,
N#Cc1c(Cl)cccc1Cl,inactive,inactive,inactive,inactive,inactive,inactive,inactive,inactive,inactive,inactive,inactive,inactive,inactive,inactive,,,,inactive,,
ClC(Cl)(Cl)C(Cl)(Cl)Cl,inactive,inactive,inactive,inactive,inactive,inactive,inactive,inactive,inactive,inactive,inactive,,inactive,,,inactive,,inactive,inactive,inactive
CCOC(=O)CP(=O)(OCC)OCC,inactive,inactive,inactive,inactive,,inactive,inactive,inactive,inactive,inactive,inactive,inactive,inactive,inactive,inactive,inactive,inactive,,,
CC1(C)CON(Cc2ccccc2Cl)C1=O,inactive,inactive,inactive,inactive,inactive,inactive,,inactive,inactive,inactive,inactive,inactive,,inactive,,inactive,,,inactive,inactive
CCC(Cl)[N+](=O)[O-] (stereo not given),inactive,inactive,inactive,inactive,,inactive,inactive,inactive,inactive,inactive,inactive,inactive,inactive,inactive,inactive,inactive,inactive,inactive,inactive,inactive
COc1cc(OC)nc(Oc2cccc(Oc3nc(OC)cc(OC)n3)c2C(=O)O)n1,inactive,inactive,inactive,inactive,inactive,inactive,inactive,,inactive,inactive,inactive,inactive,,inactive,,inactive,inactive,inactive,,inactive
O=[N+]([O-])c1cccc2cccnc12,inactive,35.3 µM (active),inactive,inactive,inactive,inactive,,inactive,inactive,inactive,inactive,inactive,inactive,inactive,inactive,,inactive,inactive,inactive,inactive
CCOC(=O)N(C)C(=O)CSP(=S)(OCC)OCC,inactive,15.4 µM (active),inactive,inactive,inactive,inactive,,inactive,inactive,inactive,,inactive,inactive,,,inactive,inactive,inactive,inactive,
NC(=S)C(N)=S,inactive,inactive,inactive,inactive,inactive,,,inactive,inactive,inactive,inactive,,,inactive,inactive,,inactive,inactive,inactive,
O=C1OC(c2ccc(O)c(S(=O)(=O)O)c2)(c2ccc(O)c(S(=O)(=O)O)c2)c2c(Br)c(Br)c(Br)c(Br)c21,inactive,inactive,inactive,inactive,inactive,inactive,,inactive,inactive,inactive,inactive,inactive,inactive,inactive,,inactive,inactive,inactive,inactive,
CC1CCCCC1NC(=O)Nc1ccccc1 (stereo not given),inactive,inactive,inactive,inactive,,inactive,inactive,inactive,inactive,inactive,inactive,inactive,inactive,inactive,inactive,inactive,inactive,inactive,inactive,inactive
COC(=O)C1=CCCN(C)C1,inactive,inactive,inactive,inactive,,inactive,inactive,inactive,inactive,inactive,inactive,inactive,,inactive,inactive,inactive,inactive,,inactive,inactive
CNC(=O)N(C)c1nc2ccccc2s1,inactive,27.3 µM (active),inactive,inactive,inactive,inactive,,inactive,inactive,inactive,inactive,inactive,inactive,inactive,inactive,inactive,inactive,inactive,inactive,
